# Source: PubChem BioAssay AID686970 (National Center for Advancing Translational Sciences (NCATS), 2013)
# Screen size: about 360,000 compounds; about 6,000 (1.7%) were called active. Another 8% or so got no clear call; they are omitted. The list comes from a sample in which actives are over-represented; it also holds similar structures and randomly drawn compounds. Where a call stands in place of a potency, no number is given. Unmarked numbers belong to inactive results. The call rests on the fitted dose curve; in most records, active means well fitted cell-killing curve with a large enough effect; inconclusive means small, poorly fitted or top-dose-only effect, or effect the other way; inactive means flat fitted curve, though single readings scatter.
# Assay: qHTS for induction of synthetic lethality in tumor cells producing 2HG: qHTS for the HT-1080-NT fibrosarcoma cell line;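 further: NT is the 2HG producing partner of a matched IDH1 knockdown line; nearly all actives have a fitted effect of over 55% in size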
# Conditions: HT-1080-NT fibrosarcoma viability, CellTiter-Glo ATP luminescence, 48 h; series mostly up to 46.1 µM
# Method in brief: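 Luminescent CellTiter-Glo readout after 48 hours of compound exposure at 37 degrees C defined viability of HT-1080-NT cells. Activity was normalized to DMSO wells and cell-free media wells; concentration-response curves were fitted and assigned curve classes.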
# Potency means the concentration at half of the fitted maximal effect.
Structure (SMILES),Potency,"activity, negative = less viability"
COc1ncnc2c1ncn2CCCNCCN1CCOCC1,inactive,–
Cc1ccc(Cn2c(C)c(C(=O)NCc3ccccc3C(F)(F)F)sc2=O)cc1,inactive,–
Cc1ccc(S(=O)(=O)N2CCCCC2)cc1NC(=O)CCNC(=O)c1ccccc1Cl,inactive,–
COc1ccccc1-n1nnnc1SCC(=O)NC(=O)Cc1ccccc1,inactive,–
COc1ccc(C(C(=O)NC2CCCCC2)N(C(=O)c2snc(C(N)=O)c2N)c2ccccc2OC)cc1 (stereo not drawn),inactive,–
CC(C)(C)CC(=O)Nc1nnc(SCC(=O)NCc2cccs2)s1,inactive,–
CCOC(=O)c1c(NC(=S)SC)sc(C(=O)N2CCc3ccccc3C2)c1C,inactive,–
Cc1cn([C@H]2C[C@H](O)[C@@H](/C=C/C(=O)NCCCc3ccccc3)O2)c(=O)[nH]c1=O,inactive,–
O=C1NC[C@H](CCCCN2C[C@H](Cc3ccc(O)cc3)N(CC3CCCCC3)C(=O)C2=O)N(CCc2ccccc2)C1=O,inactive,–
O=C1c2ccccc2-c2ccccc2NC1O (stereo not drawn),inactive,–
COc1ccc(CN2C(=O)C(CC(=O)NC3CCCCC3)CC(C(=O)N3CCOCC3)=C2C)cc1 (stereo not drawn),inactive,–
COc1cccc(-n2c(SCC(=O)NC3CCS(=O)(=O)C3)nc3ccccc3c2=O)c1 (stereo not drawn),inactive,–
COc1ccc(-c2ccc3[nH]c4c(c3c2)CCN2C[C@H]3[C@H](C)ON(C)[C@H]3C[C@@H]42)cc1,inactive,–
CCOC(=O)c1cc(-c2sc(NC(=O)c3ccccc3)nc2C)n(CCO)n1,inactive,–
COC(=O)C1(C(=O)OC)C[C@H](c2ccccc2)N(Cc2ccccc2OC)[C@@H]1c1ccccc1,inactive,–
CCOC(=O)N(C)c1c(CC)nc2c(OCc3ccccc3C(=O)OC)cccn12,inactive,–
COC(=O)C1=CN(Cc2ccc(OC)c(OC)c2)C=C(C(=O)OC)C1c1cccs1,inactive,–
Cn1c(=O)c([N+](=O)[O-])c(Oc2ccccc2)c2ccccc21,18.4 µM (active),–
COc1ccc(OC)c(C(O)c2ncc(-c3cccc(C(F)(F)F)c3)[nH]2)c1 (stereo not drawn),inactive,–
CC(C)c1ccccc1OCC(O)CN(CC(O)COc1cccc2ccccc12)C(C)C (stereo not drawn),18.4 µM (active),–
CN1OC[C@@H]2CN[C@H](c3ccc(-c4ccccc4)cc3)C[C@@H]21,inactive,–
Cc1cccc(NC(=O)c2nc(S(=O)(=O)Cc3ccccc3)ncc2Cl)c1,6.51 µM (active),–
CC1(C(=O)NS(=O)(=O)c2ccccc2)CCN1C(=O)Cc1ccc(-c2ccccc2)cc1 (stereo not drawn),inactive,–
Cc1cc(C)c2nc(N(CCN(C)C)C(=O)/C=C/c3cccs3)sc2c1,inactive,–

Structure (SMILES),Potency,"activity, negative = less viability"
COc1cc2nc(Cl)nc(NC3CC3)c2cc1OC,inactive,–
O=C(Nc1ccccc1F)c1ccc(S(=O)(=O)N2CCCCCC2)cc1,–,-4.83% [at 9.24 µM]
Cc1nc2ccccc2nc(C)c1=NOCc1ccc(Cl)cc1Cl,inactive,–
CC1(c2ccccc2)NC(=O)N(CC(=O)Nc2cc(Cl)ccc2N2CCOCC2)C1=O (stereo not drawn),inactive,–
Cc1ccc(S(=O)(=O)N2CCN(c3ncnc4ccccc34)CC2)cc1,inactive,–
CC(=O)Nc1ccc2nc(NC(=O)CS(=O)(=O)c3ccc(F)cc3)sc2c1,inactive,–
COc1nc(N=C(N)N)nc2c(C)cccc12,inactive,–
CCOCCCn1c(NN)nc2ccccc2c1=O,inactive,–
CCC(c1nnnn1-c1ccc2c(c1)OCCO2)N1CCN(c2ccc(C(F)(F)F)cn2)CC1 (stereo not drawn),inactive,–
CC(=O)Nc1cc(-c2ccc(N3CCN(C)CC3)cc2)cn2c(-c3cccc(C(=O)N(C)C)c3)cnc12,inactive,–
O=C1C=C(c2ccc(Cl)cc2)C(=O)N1Nc1ccccc1,23.1 µM (active),–
CCc1nc2ccc(C(=O)NC3CCN(Cc4ccccc4)CC3)cn2c1N(CC)CCOC,inactive,–
COc1cccc(/C=N/Nc2ccc(S(=O)(=O)Nc3ccccc3C(=O)O)cc2[N+](=O)[O-])c1O,inactive,–
Cc1cc(C)nc(S/C=C/C(=O)c2ccccc2)n1,5.17 µM (active),–
CCOC(=O)C1=C(c2ccc(OC)cc2)C(=O)c2ccccc2C1=O,5.8 µM (active),–
CCN(CC)C(=O)CCC(=O)Nc1ccc(C(=O)OC)cc1,inactive,–
OC[C@@H]1CN(Cc2cccs2)C[C@H](n2cnc3c(NC4CCCC4)ncnc32)O1,inactive,–
O=C(NC(Nc1nc2ccc([N+](=O)[O-])cc2s1)(C(F)(F)F)C(F)(F)F)c1ccccc1,5.17 µM (active),–
COc1ccc(C(O)C(O)(C(=O)OC(C)C)c2ccc(C)cc2)cc1 (stereo not drawn),inactive,–
COc1cc2c(cc1OC)CN(C(=O)c1cc(=O)c3ccccc3o1)CC2,5.8 µM (active),–
CC(=O)Nc1ccc(NC(=O)CCCNC(=O)c2ccc(Cl)cc2)cc1,inactive,–
C=CCNc1nc(N)c([N+](=O)[O-])c(NC2CCCCC2)n1,inactive,–
O=C1NC(c2ccc(-c3ccccc3[N+](=O)[O-])o2)C(C(=O)c2ccc(Cl)cc2)C(O)(C(F)(F)F)N1 (stereo not drawn),16.4 µM (active),–
O=C(C[C@H]1CC[C@@H](NC(=O)c2ccncc2)[C@@H](CO)O1)NCC1CC1,inactive,–
